The other results are listed elsewhere or left out. No count for the full screen is at hand.
Biological target: furin, P09958
Test: furin cleavage Z-score vs untreated control; higher = more cleavage, active = 3.5 or more, inactive = 1 or less, 8 variable residues between constant flanks
Summary of the method: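 In 50 mM HEPES pH 7.5 with CaCl2 and NaCl, purified furin was incubated with bead-anchored 8-mer peptide–cDNA fusions at 1:10 enzyme:substrate in 0.01 ml. Incubation times were 7.5, 15 and 30 min. DNA set free by cleavage was adapter-tagged by PCR and sequenced, with read counts taken as abundance. Log counts relative to furin-free reactions, after lowess adjustment and median absolute deviation scaling, form the cleavage Z-score.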

Chain of furin, P09958 (P09958 whole entry): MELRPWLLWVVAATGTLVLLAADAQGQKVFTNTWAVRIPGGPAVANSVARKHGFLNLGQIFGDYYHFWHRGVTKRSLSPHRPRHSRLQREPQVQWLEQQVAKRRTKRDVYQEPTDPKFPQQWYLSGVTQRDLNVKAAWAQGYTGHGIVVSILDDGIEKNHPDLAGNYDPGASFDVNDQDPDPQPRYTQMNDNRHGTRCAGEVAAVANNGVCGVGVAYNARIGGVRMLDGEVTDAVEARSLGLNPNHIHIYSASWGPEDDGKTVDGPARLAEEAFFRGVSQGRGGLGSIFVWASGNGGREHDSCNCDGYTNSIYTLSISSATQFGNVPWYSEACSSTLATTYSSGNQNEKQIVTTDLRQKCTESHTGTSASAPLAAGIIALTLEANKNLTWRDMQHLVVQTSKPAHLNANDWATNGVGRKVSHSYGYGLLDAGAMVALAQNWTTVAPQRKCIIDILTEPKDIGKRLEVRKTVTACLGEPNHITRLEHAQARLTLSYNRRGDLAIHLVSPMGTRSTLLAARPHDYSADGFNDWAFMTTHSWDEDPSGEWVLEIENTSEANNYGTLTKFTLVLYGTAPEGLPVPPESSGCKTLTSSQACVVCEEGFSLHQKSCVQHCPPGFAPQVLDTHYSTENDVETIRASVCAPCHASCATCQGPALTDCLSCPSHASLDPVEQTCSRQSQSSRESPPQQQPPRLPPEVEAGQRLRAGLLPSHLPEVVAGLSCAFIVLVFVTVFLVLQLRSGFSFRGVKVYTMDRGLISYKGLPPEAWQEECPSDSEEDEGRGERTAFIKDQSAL

Sequence | furin cleavage Z-score (7.5 min) | furin cleavage Z-score (15 min) | furin cleavage Z-score (30 min)
CAEVECHRPSAGNASASA [HC2352] | 1.1 | 0.203 (inactive) | 0.236 (inactive)
CAFREVPCHRAGNASASA [HC2427] | 0.22 (inactive) | 0.297 (inactive) | 0.623 (inactive)
CAPERLASCRAGNASASA [HC387] | -0.263 (inactive) | 0.599 (inactive) | 1.53
CAVSCCSMSYAGNASASA [HC2017] | 0.592 (inactive) | -0.576 (inactive) | 1.57
CAKRSRDARRAGNASASA [FS-45] | 1.61 | -0.052 (inactive) | 2.16
CASSNQLQRRAGNASASA [NG1] | 0.397 (inactive) | 2.01 | -0.568 (inactive)
CAAISRRQRRAGNASASA [FS-743] | 6.03 (active) | 8.53 (active) | 7.79 (active)
CAGSHRRQRRAGNASASA [FS-434] | 9.09 (active) | 10.6 (active) | 8.98 (active)
CAARMILMTHAGNASASA [HC1581] | -0.255 (inactive) | -1.76 (inactive) | -1.15 (inactive)
CAAYMNTPGLAGNASASA [HC931] | -0.513 (inactive) | -1.08 (inactive) | 0.157 (inactive)
CAMEPCSQHLAGNASASA [HC1719] | 2.46 | 0.794 (inactive) | 2.77
CAGDDDDKAGAGNASASA [EK1] | -2.21 (inactive) | -1.96 (inactive) | 0.274 (inactive)
CARGKRSPKSAGNASASA [FS-2672] | 11.3 (active) | 11 (active) | 9.78 (active)
CARGQRSVKAAGNASASA [FS-3250] | 0.885 (inactive) | -0.415 (inactive) | 1.5
CARGIRPVGRAGNASASA [FS-2932] | -0.929 (inactive) | -0.4 (inactive) | 0.111 (inactive)
CARGSRFSKSAGNASASA [FS-83] | -0.0204 (inactive) | -0.301 (inactive) | 0.871 (inactive)
CARGKRLDGPAGNASASA [FS-3188] | 0.0707 (inactive) | 0.484 (inactive) | -0.699 (inactive)
CARGKRSCHAAGNASASA [FS-2333] | 5.25 (active) | 5.05 (active) | 5.61 (active)
CARGKRSAGPAGNASASA [FS-1951] | 11.6 (active) | 13.8 (active) | 9.13 (active)
CARGKRFSQSAGNASASA [FS-2934] | 0.749 (inactive) | 2.29 | 2
CAETPCSAHLAGNASASA [HC2472] | -0.0785 (inactive) | -0.846 (inactive) | -1.94 (inactive)
CAVCSCLWMMAGNASASA [HC526] | -0.293 (inactive) | -0.986 (inactive) | -0.164 (inactive)

Sequence | furin cleavage Z-score (7.5 min) | furin cleavage Z-score (15 min) | furin cleavage Z-score (30 min)
CARHRRGQETAGNASASA [FS-2145] | 0.466 (inactive) | 0.563 (inactive) | 2.26
CARKKKLVSTAGNASASA [FS-2560] | -1.01 (inactive) | -1.81 (inactive) | -1.46 (inactive)
CARHRRYKALAGNASASA [FS-2556] | -0.784 (inactive) | -0.33 (inactive) | 3.08
CARHRRVNGTAGNASASA [FS-2492] | 0.115 (inactive) | -0.477 (inactive) | -0.55 (inactive)
CARHRRSLRLAGNASASA [FS-1717] | 6.94 (active) | 6.95 (active) | 9.37 (active)
CARHRRLLSIAGNASASA [FS-3256] | -0.899 (inactive) | -0.261 (inactive) | -0.784 (inactive)
CARHRRRGSPAGNASASA [FS-2146] | 0.761 (inactive) | 1.81 | 1.39
CARHRRALDTAGNASASA [FS-2943] | 5.7 (active) | 5.62 (active) | 5.06 (active)
CARKKKTEGTAGNASASA [FS-2423] | -1.18 (inactive) | 0.416 (inactive) | 0.176 (inactive)
CARHRRMLTPAGNASASA [FS-2946] | 5.72 (active) | 9.34 (active) | 8.35 (active)
CARKKRNGLTAGNASASA [FS-2155] | 5.12 (active) | 6.11 (active) | 6.82 (active)
CAMCECSQHLAGNASASA [HC1700] | 0.0737 (inactive) | 0.814 (inactive) | -2.77 (inactive)
CACYSIEPLDAGNASASA [HC1596] | -0.277 (inactive) | -1.75 (inactive) | -0.48 (inactive)
CAATGNLPGCAGNASASA [HC243] | -1.92 (inactive) | -0.777 (inactive) | -0.233 (inactive)
CARNQRIVQLAGNASASA [FS-2435] | -2.13 (inactive) | 0.536 (inactive) | 0.203 (inactive)
CARKKRALDAAGNASASA [FS-2691] | 9.58 (active) | 11.5 (active) | 8.67 (active)
CAQRAYALDTAGNASASA [HC563] | -1.1 (inactive) | -1.23 (inactive) | -0.561 (inactive)
CARKKRALDTAGNASASA [FS-2561] | 9.66 (active) | 11.1 (active) | 10.8 (active)
CALPGIPFVSAGNASASA [HC1162] | -1.14 (inactive) | 0.0847 (inactive) | -1.27 (inactive)
CAKKQRSRRNAGNASASA [FS-1219] | 9.72 (active) | 9.45 (active) | 8.79 (active)
CAQASRTRRNAGNASASA [FS-621] | 11.3 (active) | 14.2 (active) | 10.1 (active)
CATYQRHYRNAGNASASA [FS-512] | 1.23 | 0.916 (inactive) | 2.99

Reference: the supplement of paper PMC3545927
